Source: PubChem (The Scripps Research Institute Molecular Screening Center)
hgDAF12 agonist = hgDAF-12 agonism, primary luciferase screen; HEK293 GAL4-hgDAF12 UAS-luciferase reporter, agonist luminescence; normalized to butyrate control; activation, % at 6.8 µM; 1.8% of 370,000 active; AID 687014;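 active = activation above a cutoff set at the mean of all screened compounds plus 3 SD, cut at about 10% in these data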;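 also: 0% = DMSO wells and 100% = sodium butyrate wells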
hcDAF-12 act = activators of H. contortus DAF-12 nuclear receptor; HEK293 hcDAF-12 lit1-tk-luc reporter, luminescence; 0% DMSO, 100% Δ7-dafachronic acid; activation, % at 6.8 µM; 1.4% of 370,000 active;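 active = activation above the mean of all tested compounds plus 3 SD, cut at about 5.5% in these data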;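 also: 100% = response to 3 µM Δ7-dafachronic acid high control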
ssDAF-12 act = activates DAF-12 receptor from parasite S. stercoralis; HEK293 ssDAF-12/GRIP1 lit1-tk-luc reporter, luminescence; % of 3 µM dafachronic acid response; activation, % at 6.8 µM; 1% of 370,000 active; AID 652126;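 active = activation above the mean over all tested compounds plus 3 SD, cut at about 0.9% in these data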;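 also: 0% = DMSO-only wells and 100% = 3 µM delta7-dafachronic acid wells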
DAX1 inh-1 = inhibitors of DAX1 repression of SF-1 activated StAR promoter. HEK293T StAR-luciferase reporter, SF-1/DAX-1 repression relief. 1.1% of 370,000 active. inhibition, % at 6.8 µM;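 active = inhibition above the mean over all tested compounds plus 3 SD, cut at about 3.6% in these data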;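 also: 0% = DAX-1 cells with DMSO and 100% = cells lacking DAX-1 with DMSO; higher inhibition means more luminescence from relief of DAX-1 repression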
DAX1 inh-2 = inhibitors of human orphan nuclear receptor DAX1 (NR0B1); P51843; HEK293 Gal4-DAX1 luciferase reporter, luminescence; inhibition, % at 6.75 µM; 0.99% of 340,000 active;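 active = inhibition above the mean over all tested compounds plus 3 SD, cut at about 4.2% in these data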;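 also: 0% = DAX1-transfected cells with DMSO and 100% = empty-vector control cells with DMSO; inhibition shows as a rise in luminescence from relieved DAX1 repression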
Target sequence (P51843 207-470 limits assumed): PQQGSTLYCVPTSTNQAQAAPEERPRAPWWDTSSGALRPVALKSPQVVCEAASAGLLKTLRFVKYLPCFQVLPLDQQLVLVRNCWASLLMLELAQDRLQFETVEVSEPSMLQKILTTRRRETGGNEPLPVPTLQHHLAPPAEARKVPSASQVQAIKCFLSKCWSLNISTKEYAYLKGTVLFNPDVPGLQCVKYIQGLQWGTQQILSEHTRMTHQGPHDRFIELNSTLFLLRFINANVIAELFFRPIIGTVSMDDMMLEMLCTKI
An asterisk follows results filed as active; · = no result given. A selection: hits, their analogues and other compounds. The true share with any hit is near 4.1%.

SMILES	hgDAF12 agonist	hcDAF-12 act	ssDAF-12 act	DAX1 inh-1	DAX1 inh-2
COC(=O)[C@@H](NC(=O)N1CCC(C)CC1)C(C)C	4.1	-1.3	-1.0	-0.3	4.9*
C=CCCC1CN(Cc2ccc(OC)cc2)S(=O)(=O)c2c(Oc3ccc(OC)cc3)cccc2O1 (stereo not drawn)	1.0	-1.5	-1.4	0.1	·
CN(Cc1cccs1)C(=O)Cn1cnc2cc([N+](=O)[O-])ccc2c1=O	-1.2	-1.4	-1.3	0.3	1.8
O=C(NNC(=O)c1cc(-c2ccncc2)nc2ccccc12)c1ccccc1F	4.3	4.0	-0.7	2.4	1.7
COc1cccc2sc3ccc(C#CC4(N)CCCCC4)cc3c(=O)c12	2.2	0.4	-0.5	0.2	1.6
O=c1[nH][nH]c(C(F)(F)F)c1C=Nc1ccccc1	-0.2	-1.7	-0.9	-0.5	-1.2
CCOC(=O)c1sc(NC(=O)c2cncc(Br)c2)nc1C	2.1	-1.0	-0.6	0.4	·
Cn1c(SCc2ccccc2)nnc1-c1ccco1	12.7*	-1.1	-0.6	0.4	0.5
COc1ccc(CC(C)CC(=O)Nc2ccc(OC)cc2)cc1 (stereo not drawn)	-0.2	-0.6	-1.0	1.2	-0.3
CC(OC(=O)c1ccc(Cl)nc1)C(=O)NC1(C#N)CCCCC1 (stereo not drawn)	1.4	-1.0	-0.9	-1.0	4.5*
COc1ccc(N2CCN(CCNS(=O)(=O)c3ccc(Br)s3)CC2)cc1	2.7	-1.9	-2.2	-1.7	·
CC(C)[C@H](NC(=O)[C@@H]1Cc2c([nH]c3ccccc23)C2c3ccccc3C(=O)N21)C(=O)N1CCC[C@@H]1C(=O)O (stereo partly drawn)	0.6	5.7*	-0.3	-0.9	4.2
COc1cccc2sc3cc(C#CC4(O)CCCCC4)ccc3c(=O)c12	10.5*	1.8	0.7	2.5	0.9
O=C(CCc1nc(-c2ccccc2F)no1)NCCc1c[nH]c2ccccc12	-1.3	1.9	-1.2	-0.9	·
COc1ccc(Cn2cc(CN3[C@@H](Cc4ccccc4)COc4cc(Br)ccc4S3(=O)=O)nn2)cc1	1.2	-1.9	-1.4	-1.4	·
C[C@@H]1CN([C@@H](C)CO)C(=O)c2c(c3ccccc3n2C)-c2ccccc2CO[C@H]1CN(C)C(=O)[C@H](C)c1ccccc1	-4.0	-0.8	-1.8	-3.6	-0.6
c1ccc(-c2nc3ccccc3[nH]2)cc1	11.9*	4.4	0.0	4.4*	2.8
CCN(C)c1nc(C)nc2c1nnn2Cc1ccccc1	-0.3	-1.5	-0.8	0.6	·
COc1ccc(S[C@]2(C(=O)N3CCOCC3)CC(=O)N(c3ccc(Cl)cc3)[C@@H]2c2ccc(OC)cc2)cc1	-1.8	-3.0	-0.6	-2.1	·
C/C(CCc1ccco1)=N\NC(=O)CNc1c(Br)cc(Br)cc1Br	2.5	0.3	-0.7	-0.2	6.8*
COc1ccccc1-c1cccc([C@@H]2C[C@H]3[C@H](CON3C)CN2C(=O)CCc2ccccc2)c1	-0.2	0.9	-0.8	-1.5	-1.4
CN1CC=C(c2ccccc2)N(c2ccc(Br)cc2)C1=O	7.1	2.9	-1.2	-0.2	·
O=C(CSc1nc2ccccc2n1Cc1ccccc1Cl)N/N=C\c1cccc(Oc2ccccc2)c1	1.9	1.0	-1.6	-0.9	·
CCc1ccc(Nc2nnc(SCC(=O)N(C)C3CCS(=O)(=O)C3)s2)cc1 (stereo not drawn)	12.2*	1.5	0.2	1.5	1.3
CC(=O)Nc1cc(-c2cccc(F)c2)cn2c(-c3ccc(F)cc3)cnc12	1.1	-0.9	-0.2	-0.2	·
SMILES	hgDAF12 agonist	hcDAF-12 act	ssDAF-12 act	DAX1 inh-1	DAX1 inh-2
COc1ccc(-c2noc3c2-c2nc(-c4ccccc4Cl)sc2CC3)cc1	0.5	-0.2	-0.8	0.1	1.2
COc1ccc(CNc2oc(-c3cccc4ccccc34)nc2P(=O)(OC)OC)cc1	-3.0	-1.5	-1.7	-0.6	0.1
Nc1nc2c(ccc3ccccc32)s1	1.3	3.0	-0.4	0.3	4.9*
N#Cc1ccccc1Sc1ccccc1C(=O)NCC(c1ccco1)N1CCCCC1 (stereo not drawn)	-1.8	-1.0	-0.6	-1.0	-0.6
O=C(COC(=O)c1nc(Cl)ccc1Cl)Nc1ccc(Cl)cn1	0.4	5.7*	1.0*	-0.5	0.6
O=C(N/N=C/c1ccco1)c1[nH]ncc1Br	7.2	0.6	0.3	2.7	7.1*
O=C(c1csc2c1CCCC2)N1CCN(c2ccccc2)CC1	6.2	3.4	1.1*	0.9	-1.0
O=C(O)Cn1c2ccccc2c2nc3ccccc3nc21	·	·	·	·	4.9*
Cc1cc([N+](=O)[O-])ccc1NC(=O)/C=C/c1cccs1	11.5*	-1.0	-0.7	-0.8	1.2
COc1ccccc1CNC(=O)C[C@H]1CC[C@H]2[C@H](COc3ccc(NS(=O)(=O)c4ccc(C)cc4)cc3C(=O)N2C)O1	-1.1	-1.1	-1.4	-0.2	·
COc1cccc(C(=O)Nc2ccc(C)cc2)c1	9.3	5.1	1.6*	4.0*	0.7
C=CCOC(=O)C1=C(C)NC(SCC(=O)N(CC)CC)=C(C#N)C1c1ccccc1 (stereo not drawn)	-10.0	-4.4	-1.6	-1.5	-3.5
CN1CCN(c2nc(-c3cccnc3)nc3ccccc23)CC1	3.4	-2.9	-0.7	-0.7	1.5
O=C(/C=C/c1ccc2c(c1)OCO2)c1ccc[nH]1	10.8*	3.5	0.3	2.5	2.9
COc1cccc(NC(=S)NC(=O)c2cncc(Br)c2)c1	3.9	1.2	-0.8	-0.1	4.5*
CCNC(=S)NNc1nc(N2CCCCC2)nc(N2CCOCC2)n1	-1.2	-2.1	-1.5	-0.5	-0.5
O=C(NCc1ccc(F)c(F)c1)C1CCCN(c2nc3ccccc3o2)C1 (stereo not drawn)	7.7	-0.1	-0.5	-0.9	·
CCCCN(C(=O)CCN1C(=O)C2CC=CCC2C1=O)c1c(N)n(CCCC)c(=O)[nH]c1=O (stereo not drawn)	1.7	-1.4	-1.4	0.2	4.3*
Clc1ccc(NCc2cccnc2)cc1	0.3	-2.1	-1.3	-0.1	0.7
Cc1ccc2nc(-c3ccc(NC(=S)NC(=O)C(C)C)cc3)sc2c1	4.8	3.7	0.0	2.4	1.8
CCOc1ccccc1NC(=O)C(C)N1C(=O)c2ccccc2S1(=O)=O (stereo not drawn)	-1.0	0.0	-1.3	3.7*	-0.1
CCCCCCn1cc(CN2CC(N(C)CC)CS2(=O)=O)nn1 (stereo not drawn)	3.4	1.2	-1.9	3.7*	·
C=CC[C@]1(O)C(=O)N(c2ccccc2)c2ccccc21	0.9	-2.2	-1.0	0.6	·
